The values below come from PMC4336329 (PLoS ONE, 2015).

The whole screen tested about 310,000 compounds, of which about 14,000 (4.5%) showed an effect of 50% or more. Effects have a minus sign here. The full list was thinned out, with strong results kept by preference.
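Further: peak tail current of the secondary pulse compared with the same well before compound.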

For this experiment, the target named is human ether-à-go-go-related gene (hERG) potassium channel (human, UniProt Q12809). Briefly: primary screen, population patch clamp on CHO cells stably expressing hERG; higher = less effect of the substance.
human ether-à-go-go-related gene (hERG) potassium channel, sequence (Q12809 whole entry, looked up): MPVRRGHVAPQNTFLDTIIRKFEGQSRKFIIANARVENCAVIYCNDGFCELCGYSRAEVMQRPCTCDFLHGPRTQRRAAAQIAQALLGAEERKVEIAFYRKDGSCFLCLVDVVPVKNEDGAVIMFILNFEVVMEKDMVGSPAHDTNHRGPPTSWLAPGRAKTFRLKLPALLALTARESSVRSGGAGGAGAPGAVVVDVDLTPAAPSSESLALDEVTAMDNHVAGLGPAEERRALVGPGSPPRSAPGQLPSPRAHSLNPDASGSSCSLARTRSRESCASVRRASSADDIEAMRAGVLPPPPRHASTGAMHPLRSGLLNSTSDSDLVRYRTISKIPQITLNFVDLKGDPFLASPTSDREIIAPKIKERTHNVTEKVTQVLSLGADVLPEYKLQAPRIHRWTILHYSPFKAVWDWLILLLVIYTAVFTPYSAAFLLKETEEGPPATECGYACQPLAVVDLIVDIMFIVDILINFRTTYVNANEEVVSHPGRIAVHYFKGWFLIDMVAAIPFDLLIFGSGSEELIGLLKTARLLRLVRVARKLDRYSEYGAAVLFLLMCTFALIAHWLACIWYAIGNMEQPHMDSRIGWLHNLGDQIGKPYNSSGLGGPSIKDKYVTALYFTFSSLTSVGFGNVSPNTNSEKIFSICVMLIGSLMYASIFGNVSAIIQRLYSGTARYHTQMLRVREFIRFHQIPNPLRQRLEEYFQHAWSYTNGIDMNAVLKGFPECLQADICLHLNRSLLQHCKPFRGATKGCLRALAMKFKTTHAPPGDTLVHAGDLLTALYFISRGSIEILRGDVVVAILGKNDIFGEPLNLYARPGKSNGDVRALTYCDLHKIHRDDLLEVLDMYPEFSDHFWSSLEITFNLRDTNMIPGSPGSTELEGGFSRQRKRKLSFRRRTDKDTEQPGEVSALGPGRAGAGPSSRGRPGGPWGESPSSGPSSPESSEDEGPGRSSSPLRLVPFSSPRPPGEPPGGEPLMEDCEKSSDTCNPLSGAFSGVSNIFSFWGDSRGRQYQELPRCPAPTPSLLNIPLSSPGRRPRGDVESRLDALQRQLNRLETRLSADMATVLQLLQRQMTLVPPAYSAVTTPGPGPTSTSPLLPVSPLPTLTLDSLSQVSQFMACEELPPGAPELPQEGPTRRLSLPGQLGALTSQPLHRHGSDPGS
As for `O=[N+]([O-])c1ccc(N2CCN(CCO)CC2)cc1Sc1nc2ccccc2[nH]1`, the “hERG current change (%, negative = inhibition) at 10uM” value is -12.4%. To `CC(C)OC(=O)c1cc(C(=O)c2cc(F)ccc2O)coc1=N` belongs -7.34%. Regarding `CCOc1cc(/C=N/NC(=O)c2ccc(O)cc2)ccc1Oc1nc(Cl)ncc1F`, the “hERG current change (%, negative = inhibition) at 10uM” value is given as -7.77%. For `CC1(C)CC(=O)c2cc(C(=O)NCc3ccco3)c(=O)n(-c3ccccc3)c2C1`, the “hERG current change (%, negative = inhibition) at 10uM” value is reported as -19.7%. As to `CCOC(=O)c1ccc(Oc2c(C)oc3cc(OS(C)(=O)=O)ccc3c2=O)cc1`, the “hERG current change (%, negative = inhibition) at 10uM” value was -66%. For `CCN(CC)CCCN(C(=O)c1ccco1)c1nc(-c2ccc(C)cc2)cs1.Cl`, the “hERG current change (%, negative = inhibition) at 10uM” value is recorded as -84.1%. To `CS(=O)(=O)N1CCCC(C(=O)NCc2ccc(F)cc2Cl)C1` (centres unmarked) belongs 2.22%. For the molecule `COc1ccc(CCN=C(N)NS(=O)(=O)c2cc(F)ccc2F)cc1`, the “hERG current change (%, negative = inhibition) at 10uM” value is -17.2%. On to `CCOC(=O)C1CCCN(CCC(=O)Nc2ccc3c(c2)CCC3)C1` (centres unmarked), for which the “hERG current change (%, negative = inhibition) at 10uM” value was -50.4%. `N#CC1(NC(=O)CN2C(=O)NC3(CCCCCC3)C2=O)CCCCC1`: the “hERG current change (%, negative = inhibition) at 10uM” value is -0.951%. Then `CCN(CC(=O)NCc1ccc(Cl)cc1)C(=O)Cc1ccc(OC)cc1`, with -75.7%; and `CN(C)CCNc1oc(COc2cccc(Cl)c2)nc1C#N`, with -16.1%. As for `N#Cc1ccc(OCC(=O)NCCN2CCOCC2)cc1`, the “hERG current change (%, negative = inhibition) at 10uM” value is listed as -11.7%. Then `Cc1sc2ncnc(NCC(C)(C)N3CCOCC3)c2c1C`, with -71.7%; and `Cc1cccc(CN2CCC(CNC(=O)CSc3cc(=O)n(C)c4cc(Cl)ccc34)CC2)c1`, with -69.7%.

Take `CCOc1cccc(-c2c(C(=O)N/N=C/c3cccnc3)nnn2-c2nonc2N)c1`: the “hERG current change (%, negative = inhibition) at 10uM” value was -54%. As to `COc1cc(/C=C/C(=O)OCC(=O)NC2CCS(=O)(=O)C2)ccc1OC(F)F` (centres unmarked), the “hERG current change (%, negative = inhibition) at 10uM” value was -14%. Consider `C[N+]1(CC(=O)NNc2c3ccccc3nc3ccccc23)CCOCC1.[Br-]`, for which the “hERG current change (%, negative = inhibition) at 10uM” value came out at 3.64%. On to `O=C(O)C(=O)/C(=C\c1ccccc1)c1ccc2ccccc2n1`, for which the “hERG current change (%, negative = inhibition) at 10uM” value was 13.9%. As for `COCCNC(=O)C(=O)N/N=C(\C)CC(=O)Nc1cccnc1`, the “hERG current change (%, negative = inhibition) at 10uM” value came out at 8.89%. For the molecule `Cc1ccc(N(CC(=O)NCc2ccco2)C(=O)CCC(=O)Nc2nccs2)c(C)c1`, the “hERG current change (%, negative = inhibition) at 10uM” value was -22.5%. To `Cc1ccc(NC2=NCCCS2)c(C)c1C` belongs -11.5%; to `Cc1ccc2c(c1)c(=O)c1c3n2CCN(CC2CO2)C3CC1` (centres unmarked), 4.27%. On to `CC[N+](C)(CC)CCCCOc1ccc2c(c1)C(=O)c1cc(OCCCC[N+](C)(CC)CC)ccc1-2.[I-]`, for which the “hERG current change (%, negative = inhibition) at 10uM” value came out at 12.9%. On to `Cc1ccc(CSCC(=O)Nc2ccc3c(c2)OCO3)cc1`, for which the “hERG current change (%, negative = inhibition) at 10uM” value worked out at -14.5%. Regarding `COc1ccc(NC(=O)c2sc3nc(C)nc(N4CCN(c5ccccn5)CC4)c3c2C)cc1Cl`, the “hERG current change (%, negative = inhibition) at 10uM” value is -3.04%. To `COc1ccc(NC(=O)CSc2nccn2Cc2ccco2)cc1OC` belongs 11.3%; to `Cc1ccc(NC(=O)CSc2nc(N)cc(N)n2)cc1S(=O)(=O)N1CCOCC1`, 7.71%; to `CCOc1ccc(/C=C/c2[nH]c(=O)[nH]c(=O)c2[N+](=O)[O-])cc1`, 8.01%. With `Cc1ccc(NC(=O)C2CCCN(C(=O)c3ccc(Cl)cc3)C2)cc1` (centres unmarked), the “hERG current change (%, negative = inhibition) at 10uM” value is -33.4%. To `O=c1[nH]c2ccccc2cc1CN(CC1CCCO1)S(=O)(=O)c1ccccc1` (centres unmarked) belongs -10.3%; to `COc1ccc2cnn(-c3ccc(OC(F)(F)F)cc3)c(=O)c2c1OC`, -6%; to `COc1ccc(C(=O)NCC(=O)OC2CCCCC2=O)cc1` (centres unmarked), -13.5%. `CCn1c(C)nc2cc(C(=O)NNC(=S)Nc3ccc(F)cc3)ccc21`: the “hERG current change (%, negative = inhibition) at 10uM” value is reported as 15.9%. For the molecule `COc1cc(C(=S)N2CCCCC2)ccc1OCC(=O)Nc1ccccc1Cl`, the “hERG current change (%, negative = inhibition) at 10uM” value is listed as 18.9%. As for `CC(COc1ccccc1Cc1ccccc1)N1CCCCC1.O=P(O)(O)O` (centres unmarked), the “hERG current change (%, negative = inhibition) at 10uM” value is listed as -70.1%. With `CCOC(=O)C1CCN(C(=O)C2CCCN(S(=O)(=O)c3ccc(OCC)c(Cl)c3)C2)CC1` (centres unmarked), the “hERG current change (%, negative = inhibition) at 10uM” value is -40.8%. In the case of `O=C(NCC1CC1)c1onc(CSc2nc3ccccc3[nH]2)c1C(=O)NCC1CC1`, the “hERG current change (%, negative = inhibition) at 10uM” value is -69.8%. For the molecule `CCN(CC)CCCNc1cc(C(F)(F)F)c(C#N)c2nc3ccccc3n12`, the “hERG current change (%, negative = inhibition) at 10uM” value is -18.4%. To `Cc1ccc(CN2CCN(Cc3cccn3-c3nccs3)CC2CCO)cc1` (centres unmarked) belongs -77.3%; to `CCOC(=O)C1CCCN(C(=O)c2sc3nc(C)nc(N4CCOCC4)c3c2C)C1` (centres unmarked), -3.42%; to `CCN(CC)c1ccc(C=O)c(OC)c1`, -9.16%. Turning to `CC1CCN(S(=O)(=O)c2ccc3ncn(CC(=O)N(C)Cc4ccccc4)c(=O)c3c2)CC1`, the “hERG current change (%, negative = inhibition) at 10uM” value was -61.7%. As for `O=C(NCc1ccccc1)C1CCC(=O)N(CC2CCCCC2)C1` (centres unmarked), the “hERG current change (%, negative = inhibition) at 10uM” value was 9.03%.
